Measurements published in PubChem BioAssay (NCI).
About 79,000 compounds went through this panel and 15% of them were active in at least one assay; those are over-represented in the sample as a whole. Unmarked numbers belong to inactive results. Activity calls are given as the source filed them. Rule as the data show it: active = growth inhibition above about 70%; inactive = the rest. Where a SMILES comes first, the peptide text is derived from it. [ ]: non-standard residue; d: D form. The star is where a group is joined. mTyr = N[CH](Cc1cccc(O)c1)C(=O)O; Cbz = O=C(OCc1ccccc1)*; OBn = c1ccc(CO*)cc1

Experiment: NCI Yeast Anticancer Drug Screen. Data for the bub3 strain (AID 167)
Conditions: S. cerevisiae bub3 mutant strain, at 50.0 µM, hits give high values
Outline: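 Inhibition values come from growth of compound-treated mutant yeast normalised to vehicle-treated controls.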

Compound | growth inhibition
Cc1cc2c(cc1S(=O)(=O)O)C1C(C3C2C2(Cl)C(Cl)=C(Cl)C3(Cl)C2(Cl)Cl)C2(Cl)C(Cl)=C(Cl)C1(Cl)C2(Cl)Cl (centres undefined) | 70.8% (active)
O=C1/C(=C/c2ccccc2)CNC/C1=C\c1ccccc1 | 94.2% (active)
Cc1ccc2c(c1)-c1cc(C)ccc1C2(O)c1ccccc1 | 96.7% (active)
CCCc1cc2c(cc1COc1ccccc1C(=O)O)OCO2 | 25.4%
O=C1OC(c2ccc3c(c2)OCO3)Sc2ccccc21 (centres undefined) | 68.3%
Cc1cc(NC(=S)SCc2ccc(Cl)cc2)ccc1F | 98.5% (active)
NC(=O)CC1CCC(c2ccccc2)CC1 (centres undefined) | 12.7%
[O-]c1c2cc(-[n+]3c(-c4ccccc4)cc(-c4ccccc4)cc3-c3ccccc3)cc1CO[C@@H](c1ccccc1)[C@H](c1ccccc1)OCc1cccc(n1)CO[C@@H](c1ccccc1)[C@H](c1ccccc1)OC2 | 89.3% (active)
OCCN(CCO)c1cc(/C=C/c2ccnc3ccccc23)nc2ccccc12 | -12.6%
COC(=O)C(Cc1cccc(O)c1)NC(=O)C(CC(=O)OCc1ccccc1)NC(=O)OCc1ccccc1 (centres undefined) (Cbz-Asp(OBn)-[mTyr]-OMe; configuration not given here) | 91% (active)
COc1cc[c]([Sn]([c]2ccc(OC)cc2)([c]2ccc(OC)cc2)[c]2ccc(OC)cc2)cc1 | 82.3% (active)
COC(=O)CCCCCOS(=O)(=O)c1ccc(C)cc1 | 1.05%
O=S(=O)(C#Cc1ccccc1)c1ccccc1 | 99.1% (active)
N#CC1(C#N)C(C#N)(C#N)C12CCCCCC2 | 99% (active)
CCOC(=O)/C(C)=N/Nc1cc(Cl)ccc1O | 34.5%
N/C(CC(=O)NOC(=O)c1ccccc1)=N/OC(=O)c1ccccc1 | 99.2% (active)
C/C(=N\NC(=S)N1CCC(C)CC1)c1ncccn1 | 99.3% (active)
Cc1ccc(S(=O)(=O)OCC(/C=N/NC(N)=O)OCOC(C)/C=N/NC(N)=O)cc1 (centres undefined) | -1.4%
CN1COc2c(Cl)cc(Cl)cc2C1 | 45.5%
c1ccc2cc3c(cc2c1)Nc1c2ccccc2nc2cccc-3c12 | 81.3% (active)
CCCCN(CCCC)S(=O)(=O)c1ccccc1 | 65.5%
Cc1cccc(N2C(c3ccccc3)c3ccc(C)cc3NS2=O)c1 (centres undefined) | 99.2% (active)
CN(C)c1ccc(/C=N/c2nc(-c3ccccc3)cs2)cc1 | 93.2% (active)
O=C1c2ccccc2-c2nc3ncccc3cc21 | 79.4% (active)

Experiment: NCI Yeast Anticancer Drug Screen. Data for the mlh1 rad18 strain (AID 175)
Conditions: S. cerevisiae mlh1 rad18 strain growth inhibition; at 5.0 µM (retest, dose inferred, filed as 0.5); hits give high values
Outline: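 Compound-treated yeast growth, normalised to vehicle controls. Strain bears defined DNA repair mutations.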

Compound | growth inhibition
CC(/C=N/NS(=O)(=O)c1ccc(C)cc1)=C(c1ccccc1)c1ccccc1 | 62%
CCOC(=O)Cc1cc(=O)oc2c(CN3CCN(c4ccc(C)cc4)CC3)c(O)ccc12 | 3%
Clc1ccc(/C=N\Nc2c3ccccc3nc3ccccc23)cc1Cl | 1%
CNC(=O)c1cc(NC(=O)c2ccc(C(=O)Nc3cc(C(=O)NC)cc(C4=NCCN4)c3)cc2)cc(C2=NCCN2)c1 | 2%
O=P1(O)c2ccccc2CS(=O)(=O)Cc2ccccc21 | 35%
CC1=C(C(=O)NCc2ccccc2)C(c2ccccc2[N+](=O)[O-])C(C(=O)NCc2ccccc2)=C(C)N1 | 4%
Oc1ccc(C2CCCCC2)cc1 | 0%
CCN(CC)CCOc1cccc2c1C(=O)c1c(O)cccc1C2=O | -1%
CCN(CC)C1Oc2cc3c(cc2C(c2ccc(OC)cc2)C1C)OCO3 (centres undefined) | -14%
COc1ccc(C2C3CCCC(C(c4ccc(OC)cc4)N2C)C32NC(=O)NC2=O)cc1 (centres undefined) | 29%
Clc1ccc(SSc2ccc(Cl)cn2)nc1 | 11%
CN=c1sc2c(n1C)C(=O)c1ccccc1C2=O | 23%
O=C(Nc1cccc(Cl)c1)OCCOC(=O)Nc1cccc(Cl)c1 | 4%
O=[N+]([O-])c1ccc2c(c1)Cc1cc(Cl)ccc1-2 | 6%
Cc1c(-c2ccccc2)ccnc1/C=N/NC(=S)NCCc1ccccc1 | 49%
O=C(O)CCC(=O)NCCNC(=O)CC(=O)O | -116%
Cc1cc2c(cc1S(=O)(=O)O)C1C(C3C2C2(Cl)C(Cl)=C(Cl)C3(Cl)C2(Cl)Cl)C2(Cl)C(Cl)=C(Cl)C1(Cl)C2(Cl)Cl (centres undefined) | -20%
O=C1/C(=C/c2ccccc2)CNC/C1=C\c1ccccc1 | -4%
Cc1ccc2c(c1)-c1cc(C)ccc1C2(O)c1ccccc1 | -6%
CCCc1cc2c(cc1COc1ccccc1C(=O)O)OCO2 | -2%

Compound | growth inhibition
O=C1OC(c2ccc3c(c2)OCO3)Sc2ccccc21 (centres undefined) | -6%
Cc1cc(NC(=S)SCc2ccc(Cl)cc2)ccc1F | 2%
NC(=O)CC1CCC(c2ccccc2)CC1 (centres undefined) | 0%
[O-]c1c2cc(-[n+]3c(-c4ccccc4)cc(-c4ccccc4)cc3-c3ccccc3)cc1CO[C@@H](c1ccccc1)[C@H](c1ccccc1)OCc1cccc(n1)CO[C@@H](c1ccccc1)[C@H](c1ccccc1)OC2 | 98% (active)
OCCN(CCO)c1cc(/C=C/c2ccnc3ccccc23)nc2ccccc12 | 9%
COC(=O)C(Cc1cccc(O)c1)NC(=O)C(CC(=O)OCc1ccccc1)NC(=O)OCc1ccccc1 (centres undefined) (Cbz-Asp(OBn)-[mTyr]-OMe; configuration not given here) | -4%
COc1cc[c]([Sn]([c]2ccc(OC)cc2)([c]2ccc(OC)cc2)[c]2ccc(OC)cc2)cc1 | -14%
COC(=O)CCCCCOS(=O)(=O)c1ccc(C)cc1 | -5%
O=S(=O)(C#Cc1ccccc1)c1ccccc1 | 16%
N#CC1(C#N)C(C#N)(C#N)C12CCCCCC2 | 52%
CCOC(=O)/C(C)=N/Nc1cc(Cl)ccc1O | 7%
N/C(CC(=O)NOC(=O)c1ccccc1)=N/OC(=O)c1ccccc1 | 27%
C/C(=N\NC(=S)N1CCC(C)CC1)c1ncccn1 | -4%
Cc1ccc(S(=O)(=O)OCC(/C=N/NC(N)=O)OCOC(C)/C=N/NC(N)=O)cc1 (centres undefined) | 1%
CN1COc2c(Cl)cc(Cl)cc2C1 | -1%
c1ccc2cc3c(cc2c1)Nc1c2ccccc2nc2cccc-3c12 | 29%
CCCCN(CCCC)S(=O)(=O)c1ccccc1 | 2%
Cc1cccc(N2C(c3ccccc3)c3ccc(C)cc3NS2=O)c1 (centres undefined) | -4%
CN(C)c1ccc(/C=N/c2nc(-c3ccccc3)cs2)cc1 | 23%
O=C1c2ccccc2-c2nc3ncccc3cc21 | -5%
